# Laboratory results from PubChem BioAssay.
# Activity calls are given as the source filed them.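 How the source made its calls, unless noted: active means fluorescence slope higher than the sample average by over 3 SD (cut at about -0.22 in these data, passing the limit was not always enough); inactive means the rest.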 Where a SMILES comes first, the peptide text is derived from it. The star is where a group is joined. Boc = CC(C)(C)OC(=O)*
# How the values were obtained:
# [1] = inhibitors of TNFa-induced NFkB p65 translocation, primary screen, imaging, HUVEC, MLSMR starter and 10KST1 sets (AID 438;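 active means inhibition above 20% together with a positive visual image hit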;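 further: compound added about 3h40 before a 20 min TNFalpha stimulation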;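 on inhibition: signal is the nuclear over cytoplasmic p65 intensity ratio per well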); conditions: HUVEC TNFa-induced p65 nuclear translocation; cell count: measured here: nuclei count (cytotoxicity indicator), at 2.08 µM; inhibition: at 2 µM, stronger effect = higher value, 0% TNFa-plus-vehicle, 100% no-TNFa wells
# [2] = reduction of polyQ htt aggregates in cells – imaging, exon1htt(103Q)mCFP cells, high-content imaging, primary screen (AID 483;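 active means visual image review flags a hit and inhibition of aggregation exceeds 20%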;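 further: compound exposure lasted 3 days before fixation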;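 on nuclei count: percent of the per-plate median nuclei count of sample wells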); conditions: exon1htt(103Q)mCFP cell line, aggregate imaging, at 2 µM; inhibition of aggregation: stronger effect = higher value; nuclei count: measured here: cell count, toxicity
# [3] = endothelial E-selectin expression blockers – imaging, HUVEC, immunofluorescence, MLSMR starter and 10KST1 sets, primary screen (AID 487;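 active means visually confirmed hit in the image check and inhibition above 20%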;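 on inhibition: signal is fraction of cell area covered by stained E-selectin grains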;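 on nuclei count: 100% = median nuclei count of all wells on the same plate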); conditions: HUVEC TNFalpha-induced E-selectin immunofluorescence imaging, at 2 µM; inhibition: stronger effect = higher value; nuclei count: measured here: cell number, toxicity
# [4] = biological target: Voltage-gated potassium channel subunit beta-2 (Rattus norvegicus) (UniProt P62483); assay: inhibitors of rat Kvbeta2 reductase activity – biochemical, NADPH fluorescence, primary screen (AID 622); conditions: recombinant KvBeta, 4-cyanobenzaldehyde reduction, at 10 µM, stronger effect = higher value;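 further: slope of raw intensity against log time taken from 70 to 1610 s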
# [5] = biological target: Voltage-gated potassium channel subunit beta-2 (Rattus norvegicus) (UniProt P62483); assay: enhancers of rat Kvbeta2 NADPH turnover – biochemical, NADPH fluorescence, primary screen (AID 623;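 active means NADPH fluorescence slope more negative than the mean of all samples by about 3 SD, 99.7% confidence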;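 further: fluorescence intensity change per second fitted from 20 to 320 s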); conditions: Recombinant KvBeta, NADPH fluorescence decrease slope, 10 min; at 10 µM; stronger effect = lower value
# [6] = biological target: Alpha-2C adrenergic receptor (Homo sapiens) (UniProt P18825); assay: compounds altering alpha2C-coupled GIRK flux – cell-based, HEK293 alpha2C/GIRK1/2, thallium flux, primary screen (AID 624;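 active means fluorescence slope after compound addition differing from the mean of all screened samples at 99.7% confidence, in either direction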;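 further: slope of fluorescence ratio to pre-addition baseline per second over 15 to 24 s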); conditions: thallium flux BTC fluorescence, at 10 µM, actives lie on both sides
# [7] = blockers of RIG-like receptor reporter activation – cell-based, Sendai virus stimulus, luciferase, 10K MLSCN set, TLR/RLR signaling modifier project, primary screen (AID 602276;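 active means inhibition at or above 50% at 10 µM; inactive means inhibition below 50%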;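 further: firefly luciferase from ISG56 promoter only with Renilla not read in this screen; 0% = Sendai virus plus DMSO and 100% = medium plus DMSO without virus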); conditions: HEK293 RL24 IRF3 luciferase reporter, at 10 µM, stronger effect = higher value
# [8] = TLR3 IRF3 reporter activation blockers – cell-based, poly I:C stimulus, luciferase, 10K MLSCN set, primary screen (AID 602277;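 active means inhibition of the reporter signal at or above 50%; inactive means inhibition below 50%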); conditions: HEK293-TLR3 RL24 IRF3 luciferase reporter, at 10 µM, stronger effect = higher value
# Voltage-gated potassium channel subunit beta-2 (Rattus norvegicus), sequence (P62483 whole entry, looked up): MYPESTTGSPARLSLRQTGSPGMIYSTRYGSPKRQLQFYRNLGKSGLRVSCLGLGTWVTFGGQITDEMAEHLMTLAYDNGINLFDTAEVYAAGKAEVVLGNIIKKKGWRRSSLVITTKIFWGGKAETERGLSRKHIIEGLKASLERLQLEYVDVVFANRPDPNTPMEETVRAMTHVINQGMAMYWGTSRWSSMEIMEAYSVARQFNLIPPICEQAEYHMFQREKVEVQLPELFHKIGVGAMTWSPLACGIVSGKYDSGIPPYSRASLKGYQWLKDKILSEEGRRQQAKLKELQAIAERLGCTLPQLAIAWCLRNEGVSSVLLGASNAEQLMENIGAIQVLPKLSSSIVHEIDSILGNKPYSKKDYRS
# Alpha-2C adrenergic receptor (Homo sapiens), sequence (P18825 whole entry, looked up): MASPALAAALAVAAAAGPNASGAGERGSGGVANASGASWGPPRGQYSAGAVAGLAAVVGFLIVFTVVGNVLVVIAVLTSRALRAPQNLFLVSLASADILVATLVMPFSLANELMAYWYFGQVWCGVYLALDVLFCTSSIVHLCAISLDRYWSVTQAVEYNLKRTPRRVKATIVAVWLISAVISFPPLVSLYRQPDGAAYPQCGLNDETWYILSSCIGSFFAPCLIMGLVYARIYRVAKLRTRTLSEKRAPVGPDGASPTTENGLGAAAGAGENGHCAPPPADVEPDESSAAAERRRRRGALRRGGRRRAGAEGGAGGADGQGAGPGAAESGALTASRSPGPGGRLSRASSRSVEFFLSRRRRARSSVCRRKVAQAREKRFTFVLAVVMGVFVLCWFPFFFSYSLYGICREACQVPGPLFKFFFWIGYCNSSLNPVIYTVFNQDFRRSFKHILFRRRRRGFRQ
SMILES,cell count [1],inhibition [1],inhibition of aggregation [2],nuclei count [2],inhibition [3],nuclei count [3],fluorescence slope [4],NADPH fluorescence slope [5],slope [6],inhibition [7],inhibition [8]
CC(=O)Oc1ccc(-c2ccc(C(=O)O)cc2)cc1,385,-6.5% (inactive),17.9% (inactive),99.6%,35.1% (inactive),102%,-0.315 (inactive),-7.2e-06 (inactive),0.00672 (inactive),4.99% (inactive),14.8% (inactive)
Nc1nc2n(n1)C(c1c(F)cccc1Cl)CC(c1ccc(F)cc1)N2 (stereo not drawn),868,3.5% (inactive),-46.8% (inactive),117%,-37% (inactive),110%,-0.455 (inactive),-1.9e-05 (inactive),0.0048 (inactive),-2.35% (inactive),25.6% (inactive)
CSCSC1=C(C#N)C(c2ccc(Cl)cc2)C(C(C)=O)=C(C)N1 (stereo not drawn),324,-1% (inactive),-2.2% (inactive),112%,-47.6% (inactive),102%,-0.451 (inactive),-0.00017 (inactive),0.00657 (inactive),10.5% (inactive),23.2% (inactive)
O=c1c2cc(N3CCOCC3)ccc2[nH]c(=S)n1CCCN1CCCCC1,522,6.2% (inactive),-8.5% (inactive),121%,-2.6% (inactive),106%,-0.0837 (active),8.7e-06 (inactive),0.00508 (inactive),-10.1% (inactive),23.3% (inactive)
COc1ccc(-n2c(SCC#N)nc3ccccc3c2=O)cc1,314,-4.7% (inactive),-15.4% (inactive),105%,-11% (inactive),118%,-0.491 (inactive),7e-05 (inactive),0.00655 (inactive),-8.69% (inactive),-76.1% (inactive)
CCCC(CCC)C(=O)NCCN1CCOCC1,412,-2% (inactive),6.3% (inactive),97%,-22.1% (inactive),90.6%,-0.494 (inactive),-3.5e-05 (inactive),0.0054 (inactive),11% (inactive),28.6% (inactive)
COC(=O)c1[nH]c2ccc(F)cc2c1NS(=O)(=O)c1ccc(OC)cc1OC,682,-11% (inactive),-3.2% (inactive),106%,-80.2% (inactive),152%,-0.598 (inactive),-5.6e-05 (inactive),0.00552 (inactive),16.7% (inactive),45.4% (inactive)
Cc1sc(NC(=O)CSc2nc(N)n(CC(=O)c3ccccc3)n2)c(C#N)c1C,403,-0.8% (inactive),-21.4% (inactive),111%,-61.6% (inactive),111%,-0.612 (inactive),-2.1e-05 (inactive),0.00622 (inactive),-14.5% (inactive),-21.2% (inactive)
CCOC(=O)Nc1nnc(-c2ccccc2OC)s1,613,-2.7% (inactive),-8.8% (inactive),108%,10.1% (inactive),102%,-0.514 (inactive),1.1e-05 (inactive),0.00542 (inactive),-20.9% (inactive),-24.1% (inactive)
Cn1cnc2c1c(=O)n(Cc1cccc(Br)c1)c(=O)n2C,320,1.4% (inactive),9.8% (inactive),113%,-17.1% (inactive),122%,-0.38 (inactive),8.1e-07 (inactive),0.00734 (inactive),14.2% (inactive),14.4% (inactive)
C(=C\c1ccccc1)/CSc1nnc(-c2ccccn2)n1Cc1ccco1,574,1.1% (inactive),-38.4% (inactive),24%,-95.8% (inactive),109%,-0.5 (inactive),-5.3e-05 (inactive),0.00478 (inactive),68.5% (active),58.9% (active)
CCN(C1CCCCC1)S(=O)(=O)c1ccc(OC)c(C)c1,862,-3.6% (inactive),9.9% (inactive),98.1%,-104% (inactive),128%,-0.498 (inactive),-2.3e-05 (inactive),0.00415 (inactive),-0.395% (inactive),28.2% (inactive)
Cc1cc(C)nc(SCCS(=O)Cc2ccc(Cl)cc2)n1 (stereo not drawn),306,-3.8% (inactive),-16.7% (inactive),108%,32.1% (inactive),95%,-0.503 (inactive),6.2e-06 (inactive),0.00559 (inactive),5.96% (inactive),8.92% (inactive)
CC(NC(=O)OC(C)(C)C)C(=O)N1CCCC1C(=O)NC(Cc1ccccc1)C(N)=O (stereo not drawn) (Boc-Ala-Pro-Phe-NH2; configuration not given here),220,9.7% (inactive),-15.1% (inactive),85.5%,-30.7% (inactive),93.1%,-0.498 (inactive),-3.8e-06 (inactive),0.00536 (inactive),19.8% (inactive),22.4% (inactive)
Cc1c(NC(=O)C2(c3ccccc3)CCOCC2)c(=O)n(-c2ccccc2)n1C,552,11.5% (inactive),9.2% (inactive),90.5%,25.9% (inactive),130%,-0.435 (inactive),2.3e-05 (inactive),0.00624 (inactive),0.891% (inactive),9.22% (inactive)
O=C(NC12CC3CC(CC(C3)C1)C2)N1CCN(C(=O)C2CCCO2)CC1 (stereo not drawn),434,-10.3% (inactive),-18.6% (inactive),100%,-186% (inactive),0.2%,-0.392 (inactive),-7.1e-05 (inactive),0.00603 (inactive),18% (inactive),11.1% (inactive)
CC1(C)Cc2ccccc2C(N)=C1C#N,331,-0.8% (inactive),35.2% (active),71.1%,9.4% (inactive),102%,-0.479 (inactive),2e-05 (inactive),0.00508 (inactive),-11.4% (inactive),-26.4% (inactive)
COc1cccc(NC(=O)N2CCN(c3cccc(C)c3C)CC2)c1,647,-5.2% (inactive),-12.7% (inactive),75.8%,-139% (inactive),93.3%,-0.455 (inactive),-4.9e-05 (inactive),0.00389 (inactive),-24.5% (inactive),-55.2% (inactive)
Cc1cccc(NC(=O)Cn2c(=O)n(C)c3ccccc32)c1,350,-3.7% (inactive),2.6% (inactive),107%,-17.7% (inactive),107%,-0.417 (inactive),9.1e-06 (inactive),0.011 (inactive),9.53% (inactive),9.37% (inactive)
COc1ccc(NC(=O)CCc2nc(-c3ccccc3F)no2)cc1,729,-1.7% (inactive),30% (active),94.6%,-8.4% (inactive),115%,-0.47 (inactive),-2.2e-05 (inactive),0.00593 (inactive),4.66% (inactive),10.4% (inactive)
Cc1csc2ncc(C(=O)Nc3ccccc3Cl)c(=O)n12,677,5.8% (inactive),-20% (inactive),95.1%,-12.3% (inactive),116%,-0.486 (inactive),5.1e-06 (inactive),0.00716 (inactive),-29% (inactive),-83.1% (inactive)
CCOc1cc(NC(=O)c2ccco2)c(OCC)cc1NC(=O)CCC(=O)NCc1cccnc1,600,4.9% (inactive),2.6% (inactive),97.7%,16% (inactive),90.3%,-0.358 (inactive),1.7e-05 (inactive),0.00315 (inactive),9.41% (inactive),23.3% (inactive)
COCCN(CC(=O)NCc1ccccc1)C(=O)CCC(=O)Nc1ccccn1,663,-4.4% (inactive),6.3% (inactive),86%,38.3% (inactive),117%,-0.506 (inactive),-2.7e-05 (inactive),0.00555 (inactive),19.1% (inactive),19.4% (inactive)
CCOC(=O)N1CCC(N(CCCOC)C(=O)Nc2ccc(CC)cc2)CC1,574,2.2% (inactive),-21.3% (inactive),106%,12.1% (inactive),93.2%,-0.531 (inactive),-2.6e-05 (inactive),0.00487 (inactive),4.87% (inactive),9.22% (inactive)
Cc1occc1C(=O)N1CCN(Cc2ccccc2)CC1,661,-9% (inactive),8.8% (inactive),75.8%,-40.1% (inactive),104%,-0.483 (inactive),-3.8e-05 (inactive),0.00745 (inactive),7.4% (inactive),34.1% (inactive)
CC(=O)NCC(=O)N(Cc1ccco1)C1(C(=O)NC2CCCCC2)CCCCC1,571,5.7% (inactive),19.5% (inactive),132%,-9.3% (inactive),128%,-0.538 (inactive),-4.2e-05 (inactive),0.00597 (inactive),9.16% (inactive),19.2% (inactive)
CCOC(=O)Cn1nc(-c2ccc(Cl)cc2)cc1N,285,15.6% (inactive),-12% (inactive),99.9%,-2.9% (inactive),111%,-0.501 (inactive),-8.2e-05 (inactive),0.00497 (inactive),-5.22% (inactive),-25.8% (inactive)
COc1ccc(C2=NO[C@@H]3C(=O)N(c4ccc5c(c4)OCCO5)C(=O)[C@H]23)cc1OC,608,-17.3% (inactive),-8.9% (inactive),111%,11.8% (inactive),98.1%,-0.541 (inactive),8.6e-06 (inactive),0.0052 (inactive),-13.6% (inactive),6.66% (inactive)
